# Results as given in PubChem BioAssay AID778 (Sanford-Burnham Center for Chemical Genomics, 2007).
# About 20,000 (21%) of roughly 96,000 compounds were called active.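 Rule for the calls: active = CYP2C19 inhibition above a set limit at 5 µM in the primary screen (cut at about 50% in these data); inactive = the rest.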 The list is a sample of the results.
# Target: Cytochrome P450 2C19 (Homo sapiens) (UniProt P33261)
# Test: blockers of cytochrome P450 2C19 activity – biochemical, luminescence, ADME assay, primary screen (AID 778);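 note: plate controls were negative control wells for no effect and 2.5 mM tranylcypromine positive control for full effect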
# Conditions: CYP2C19 Supersomes, luciferin-H EGE luminescence, 30 min; at 5 µM; hits give high values
# Chain of Cytochrome P450 2C19 (Homo sapiens) (P33261 whole entry, looked up): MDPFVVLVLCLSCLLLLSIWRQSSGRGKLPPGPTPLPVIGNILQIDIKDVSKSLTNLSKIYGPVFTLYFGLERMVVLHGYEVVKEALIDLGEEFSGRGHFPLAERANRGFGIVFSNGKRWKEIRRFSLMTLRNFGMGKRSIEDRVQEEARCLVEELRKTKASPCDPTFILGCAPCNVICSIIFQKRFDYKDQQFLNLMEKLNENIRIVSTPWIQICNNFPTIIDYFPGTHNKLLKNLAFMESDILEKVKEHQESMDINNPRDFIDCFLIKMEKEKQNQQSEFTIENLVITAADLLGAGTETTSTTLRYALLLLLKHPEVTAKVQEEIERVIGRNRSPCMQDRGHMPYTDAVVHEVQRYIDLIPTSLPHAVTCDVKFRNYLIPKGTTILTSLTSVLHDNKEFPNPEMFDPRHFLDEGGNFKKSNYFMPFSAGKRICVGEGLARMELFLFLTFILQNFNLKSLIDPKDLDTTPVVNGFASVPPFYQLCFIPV
row,SMILES,inhibition
1,CC(=O)c1cccc(NC(=O)N2CCCC2C(=O)NCCc2ccccc2)c1 (stereo not given),30.9% (inactive)
2,CCCCCCOc1ccc(OC(=O)c2cccnc2)cc1,20.8% (inactive)
3,O=C(O)CSCNC(=O)CC12CC3CC(CC(C3)C1)C2,11.3% (inactive)
4,CCOC(=O)CSc1nnc(CNC(=O)Cc2ccccc2)n1-c1ccccc1OC,8.2% (inactive)
5,Cc1csc(NC(=O)CN2CCCCCC2)n1,22.8% (inactive)
6,Cc1cccc(-n2ncc3c(N4CCc5ccccc54)ncnc32)c1,6.2% (inactive)
7,CN(C)/C=C1\C=C(c2ccccc2)OC1=O,-5.7% (inactive)
8,CCOc1cc(S(=O)(=O)NC2CC(C)(C)NC(C)(C)C2)ccc1F,-5.3% (inactive)
9,O=c1[nH]c2c(c(=O)n1Cc1ccccc1)CCC2,-3.7% (inactive)
10,COC(=O)C1=CN(C)C=C(C(=O)OC)C1c1ccc(Cl)cc1Cl,74.5% (active)
11,Cc1cccc(N(CC(=O)N2CCOCC2)S(C)(=O)=O)c1,3.3% (inactive)
12,Cc1cccc(N(CC(O)CN(C)C)S(=O)(=O)c2ccccc2)c1 (stereo not given),-5.2% (inactive)
13,O=C(CCC(=O)OCC(F)(F)C(F)F)NCc1ccccc1,71.6% (active)
14,O=S(=O)(NCc1ccccn1)c1ccc(Br)s1,61.6% (active)
15,C=CCn1c(C2CC(=O)N(c3ccc(C)cc3)C2)nc2ccccc21 (stereo not given),76.7% (active)
16,COc1ccc(NC(=O)Nc2ccc3nsnc3c2)cc1,20.3% (inactive)
17,COc1cc(Br)cc(/C=N/c2ncn[nH]2)c1O,0.3% (inactive)
18,CCn1c(Cc2ccccc2)nnc1SCC(=O)Nc1ccccc1,74% (active)
19,O=C(CSc1ccccc1)Nc1ccc(NC(=O)c2ccco2)cc1,22% (inactive)
20,COc1ccc(-c2cc(C(=O)NC(C(=O)O)C(C)C)c(C)o2)cc1OC (stereo not given),6.4% (inactive)
21,COc1ccc(CCn2c(=N)c(C(=O)NCc3ccco3)cc3c(=O)n4cccc(C)c4nc32)cc1,25.7% (inactive)
22,O=C(c1ccc2c(c1)OCO2)N1CCNc2ccccc2C1,16.6% (inactive)

row,SMILES,inhibition
1,CC(C)CNC(=O)C1CCCN(S(=O)(=O)c2ccc(-n3cnnn3)cc2)C1 (stereo not given),-17.5% (inactive)
2,Cc1nnc(SCCCn2c(N3CCCCC3)nc3c2c(=O)[nH]c(=O)n3C)s1,22.6% (inactive)
3,CN(C(=O)COc1nnc(-c2cccs2)c(-c2cccs2)n1)c1ccccc1,75.5% (active)
4,O=C(Nc1c(Cl)cccc1Cl)C1CCC1,-0.2% (inactive)
5,COc1ccc(Oc2c(Cl)cnn(-c3ccccc3)c2=O)cc1,29.7% (inactive)
6,Cc1ccccc1NC(=O)Cc1nnc(SCC(=O)N2CCN(c3ccccc3)CC2)n1C,26.9% (inactive)
7,Nc1ccc(Oc2ccc(Cl)cc2)cc1,85.1% (active)
8,Cc1cc(C(F)(F)F)nn1CC(=O)N1CCCC1,-1.5% (inactive)
9,CCC(=O)Nc1ccc(C(=O)Nc2cc(C)on2)cc1,14.7% (inactive)
10,O=c1[nH]c(CSc2ncc(-c3ccc(F)cc3)n2Cc2ccco2)nc2ccccc12,32% (inactive)
11,COc1ccccc1N1CC(O)=C(c2nc3ccccc3s2)C1=N,50.8% (active)
12,CC(=O)Oc1ccc(C)cc1N1C(=O)c2ccc(C(=O)O)cc2C1=O,-15.2% (inactive)
13,Cc1[nH][nH]c(=O)c1N=Nc1ccccc1,13.3% (inactive)
14,O=C(NCCN1CCN(Cc2ccccc2)CC1)c1cc2c(=O)[nH]c3ccccc3c2s1,-2.7% (inactive)
15,COc1ccccc1-c1n[nH]c2c1[C@H](C)CC[C@H]2C(C)C,21% (inactive)
16,O=C1CC2(CCCCC2)Oc2ccc(OCC(=O)N3CCOCC3)cc21,-3.8% (inactive)
17,COC(=O)/C(=C\Nc1ccccc1)NC(=O)c1ccc(Cl)cc1Cl,49% (inactive)
18,CN(C)/C=C(\C#N)C(=O)c1cccnc1Oc1cccc(F)c1,40.5% (inactive)
19,CCOc1ccccc1NC(=O)Nc1cc(OC)ccc1OC,1.1% (inactive)
20,O=C(CCN1C(=O)c2ccccc2C1=O)Nc1ccncc1,36.2% (inactive)
21,O=C(CC1Oc2ccccc2NC1=O)NCCCN1CCN(Cc2ccccc2)CC1 (stereo not given),-1.2% (inactive)
22,CC(=O)N1CC2(C)CN(C(C)=O)CC(C)(C1)C2=O,79.3% (active)

row,SMILES,inhibition
1,CC(C)COC(=O)c1ccc(NC(=O)C2C3C=CC(C3)C2C(=O)O)cc1 (stereo not given),54.2% (active)
2,CCCc1nc(-c2ccccc2O)n(-c2ccccc2)n1,34% (inactive)
3,O=C(Nc1nnc(SCc2c(Cl)cccc2Cl)s1)C1CCCO1 (stereo not given),9.6% (inactive)
4,CC(=O)c1ccc2c(c1)c1ccccc1n2CC(C)C,16.4% (inactive)
5,Fc1c(F)c(C(F)(F)F)c(F)c(F)c1N1CCN(c2ccc3nnc(C(F)(F)F)n3n2)CC1,0.5% (inactive)
6,Cc1cc(C)c2nc(N3CCCC3)c(C#N)cc2c1,-2.3% (inactive)
7,CCOC(=O)c1ccc(N2C(=O)CC(N3CCC(C(=O)OCC)CC3)C2=O)cc1 (stereo not given),47.5% (inactive)
8,Cc1ccccc1NC(=O)C(C)c1ccc(-c2ccccc2)c(F)c1 (stereo not given),7.1% (inactive)
9,N=C(N)SCc1cccc2ccccc12,-3.6% (inactive)
10,COc1ncnc2sc3c(c12)CCCC3,36.6% (inactive)
11,Cc1ccc(NC(=O)C(C)c2cccc(C(=O)c3ccccc3)c2)cc1 (stereo not given),92.1% (active)
12,Cc1ccc(-c2cc(C(=O)N/N=C/C=C/c3ccco3)c3ccccc3n2)cc1C,-4.3% (inactive)
13,C[C@H](NC(=O)OC(C)(C)C)c1nnc(SCC(N)=O)o1,49.9% (inactive)
14,COc1ccc(-n2c(C)cc(C(=O)CSc3nnc(-c4cccs4)o3)c2C)cc1,83.2% (active)
15,O=S(=O)(c1ccc(F)cc1)n1ccc(-c2cnc(-c3ccccc3)s2)n1,13.6% (inactive)
16,O=C(Nc1ccc(Cl)cn1)c1cnn2cccnc12,0.1% (inactive)
17,Cc1ccc(C2C(C#N)C(C#N)N3CCCN23)cc1 (stereo not given),-7.9% (inactive)
18,C=CCn1c(-c2ccc3[nH]c(C)c(C)c3c2)n[nH]c1=S,29.1% (inactive)
19,CCc1c(O)nc(SCC(=O)Nc2ccccc2)n(C(C)CC)c1=O (stereo not given),0.7% (inactive)
20,c1ccc(-c2cn3cccnc3n2)cc1,1.9% (inactive)
21,CCCCSc1nnc(-c2ccc(C)cc2)o1,49.4% (inactive)
